Reference: PubChem BioAssay (Tox21)
“And” between values parts separate entries of the source, which are not always exact repeats. Equal values may be shown once. Unmarked numbers belong to inactive results. Inconclusive results are not listed. A call without a number means that no potency is given here. The source made the active and inactive calls. Unless noted, the call rests on the fitted dose curve; in most records, active means well fitted curve in the direction sought with a large enough effect in the repeat runs; inconclusive means weak or mixed curves; inactive means no such curve, though single readings can be large; an effect the other way counts as inactive or inconclusive.

Legend:
[1] = target: Thyrotropin receptor (Homo sapiens) (UniProt P16473); assay: qHTS assay to identify small molecule agonists of the thyroid stimulating hormone receptor (TSHR) signaling pathway (AID 1224843; calls by dose curve; further: nearly all actives have a fitted effect of over 45% in size; further: potency means the concentration at half of the fitted maximal effect); details: TSHR-HEK293 cells, cAMP HTRF, agonist mode, 30 min; series mostly up to 92.4 µM
Sequence of Thyrotropin receptor (Homo sapiens) (P16473 whole entry, looked up): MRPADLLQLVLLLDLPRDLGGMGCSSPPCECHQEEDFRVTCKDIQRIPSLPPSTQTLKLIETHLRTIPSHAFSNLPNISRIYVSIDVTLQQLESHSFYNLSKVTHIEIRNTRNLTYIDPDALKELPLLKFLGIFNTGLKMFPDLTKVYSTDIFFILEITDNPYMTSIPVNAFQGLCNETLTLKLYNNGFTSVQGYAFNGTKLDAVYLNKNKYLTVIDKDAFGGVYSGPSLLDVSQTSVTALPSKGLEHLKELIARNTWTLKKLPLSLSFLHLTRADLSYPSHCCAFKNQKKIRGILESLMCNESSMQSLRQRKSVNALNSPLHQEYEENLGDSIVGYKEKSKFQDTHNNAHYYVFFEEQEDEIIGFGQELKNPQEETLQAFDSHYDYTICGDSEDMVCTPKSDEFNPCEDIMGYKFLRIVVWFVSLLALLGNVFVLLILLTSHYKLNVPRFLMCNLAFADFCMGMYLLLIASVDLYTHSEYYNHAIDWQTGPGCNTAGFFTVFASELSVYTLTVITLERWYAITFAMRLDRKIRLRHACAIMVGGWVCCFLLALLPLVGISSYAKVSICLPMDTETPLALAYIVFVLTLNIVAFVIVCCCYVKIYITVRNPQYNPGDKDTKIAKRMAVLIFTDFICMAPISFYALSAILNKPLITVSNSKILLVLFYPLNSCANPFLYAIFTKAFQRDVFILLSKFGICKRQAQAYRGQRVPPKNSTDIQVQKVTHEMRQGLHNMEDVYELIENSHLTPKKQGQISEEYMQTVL
Method in brief: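 TSHR-expressing HEK293 cells (800 per well) were exposed to compounds for 30 min at room temperature. cAMP was then detected by HTRF competition with cAMP-d2 and anti-cAMP cryptate, read after 1 h at room temperature. Fifteen concentrations, triplicate.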

[2] = qHTS assay to identify small molecule agonists of the hypoxia (HIF-1) signaling pathway - cell viability counter screen (AID 1224844; calls by dose curve; further: nearly all actives have a fitted effect of over 50% in size; further: potency means the concentration at half of the fitted maximal effect); details: HRE-bla ME-180 viability, CellTiter-Glo luminescence, 17 h; series mostly up to 76.8 µM
Method in brief: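 Multiplexed with the HRE beta-lactamase assay, this viability read used CellTiter-Glo luminescence (30 min, RT) on HRE-bla ME-180 cells treated 17 hrs with compounds in 0.5% dialyzed FBS medium.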

[3] = qHTS assay to identify small molecule agonists of H2AX - cell viability counter screen (AID 1224847; calls by dose curve; further: top concentration of the series differs between compounds; nearly all actives have a fitted effect of over 30% in size); details: CHO-K1 viability, CellTiter-Glo luminescence, 3 h; series mostly up to 154 µM
Method in brief: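 Counter-screen for viability: CellTiter-Glo ATP luminescence read after 3 h compound treatment (15-point titration, 0.76% DMSO final) of CHO-K1 cells at 37C, with 30 min room-temperature reagent incubation.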

[4] = qHTS RealTime-Glo MT Cell Viability Assay in HepG2 cells - 24 hour (AID 1224867); details: RealTime-Glo luminescence; series mostly up to 76.8 µM; further: nearly all actives have a fitted effect of over 50% in size
Method in brief: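 HepG2 cells were seeded at 600 cells/well together with NanoLuc luciferase and a cell-permeant prosubstrate, preincubated 5 h at 37 C/5% CO2, then pin-dosed with compounds in DMSO. Nonlytic luminescence from viable cells was read at each time point.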

[5] = qHTS RealTime-Glo MT Cell Viability Assay in HEK293 cells - 32 hour (AID 1224868); details: RealTime-Glo luminescence; series mostly up to 76.8 µM; further: nearly all actives have a fitted effect of over 50% in size; further: potency means the concentration at half of the fitted maximal effect
Method in brief: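 HEK293 cells were seeded at 600 cells/well together with NanoLuc luciferase and cell-permeant prosubstrate, preincubated 5 h at 37 C/5% CO2, then given compound in DMSO by pintool. Luminescence from viable-cell prosubstrate reduction was read repeatedly over 40 h.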

[6] = A CellTox Green Cytotoxicity Assay to monitor cytotoxicity in HEK293 cells - 0 hour (AID 1224869); details: CellTox Green fluorescence; series mostly up to 76.8 µM; further: nearly all actives have a fitted effect of over 50% in size
Method in brief: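 Seeding of HEK293 cells together with cytotoxicity dye preceded a 5 h incubation at 37 C/5% CO2. Test compounds in DMSO were then added and fluorescence monitored across 40 h.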

[7] = qHTS assay to identify small molecule agonists of H2AX (AID 1224845; active means well fitted activation curve with a large enough effect in the signal ratio in the repeat runs, not every such curve was filed as active; the % refers to the signal ratio); details: CHO-K1 phospho-H2AX Ser139 HTRF, 3 h; series mostly up to 154 µM
Method in brief: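 Wild-type CHO-K1 cells plated overnight, then exposed 3 hr at 37C to compounds at 15 concentrations (0.76% DMSO). Lysed, then HTRF anti-pH2AX(S139)-cryptate/anti-H2AX-d2 detection after 24 hr at room temperature; emissions 665 and 620 nm.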

[8] = qHTS assay to identify small molecule agonists of the hypoxia (HIF-1) signaling pathway (AID 1224846; active means well fitted activation curve with a large enough effect in the signal ratio in the repeat runs, not every such curve was filed as active; the % refers to the signal ratio); details: HRE-bla ME-180 cells, beta-lactamase ratio, 17 h; series mostly up to 76.8 µM
Method in brief: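 Hypoxia-pathway activation was scored as increased beta-lactamase from an HRE-controlled reporter in ME-180 cells; plated at 2,000 cells per well with 0.5% dialyzed FBS, they were exposed 17 hrs to compounds and then given CCF4-AM.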

[9] = qHTS assay to identify small molecule antagonists of the estrogen related receptor (ERR) signaling pathway from Tox21 library (AID 1224848); details: ERR reporter cell line, luciferase antagonist mode, 18 h; series mostly up to 92.4 µM; further: nearly all actives have a fitted effect of over 50% in size
Method in brief: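 Cells: ERR line, 2,000/well; 6 h preincubation 37 C/5% CO2. Cpd in DMSO via pin tool; 18 h, 37 C. ONE-Glo, 30 min RT, luminescence.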

[10] = qHTS assay to identify small molecule agonists of the estrogen related receptor (ERR) signaling pathway from Tox21 library (AID 1224849; calls by dose curve; further: nearly all actives have a fitted effect of over 15% in size); details: ERR reporter cell line, ONE-Glo luciferase, 18 h; at 92.4 µM (top of the series)
Method in brief: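 Six hours post-seeding at 37 C/5% CO2, ERR cells receive DMSO-solubilised compounds; after 18 h at 37 C, ONE-Glo reagent is applied and luminescence recorded.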

Row | Compound | Potency [1] | Potency [2] | Potency [3] | Potency [4] | Potency [5] | Potency [6] | Potency [7] | outcome [8] | Potency [9] | activity change, positive = activation [10]
1 | S=c1nc[nH]c2nc[nH]c12 | inactive | inactive | inactive | inactive | 16.9 µM (active) | inactive | – | – | – | –
2 | Cc1cc(Cc2ccc(N)c(C)c2)ccc1N | – | inactive | inactive | inactive | inactive | inactive | inactive | inactive | – | –
3 | CCCCC(CC)C(=O)OCCOCCOCCOC(=O)C(CC)CCCC (centres undefined) | – | inactive | inactive | inactive | – | inactive | inactive | inactive | inactive | –
4 | O=S(=O)(O)c1cc(S(=O)(=O)O)c2c(N=Nc3ccccc3)c(O)ccc2c1 | inactive | inactive | inactive | inactive | inactive | inactive | – | – | – | –
5 | c1ccc2[nH]cnc2c1 | – | inactive | inactive | inactive | inactive | inactive | inactive | inactive | – | –
6 | C=C1CC[C@H](O)CC1=C/C=C1\CCC[C@]2(C)[C@@H]([C@H](C)/C=C/[C@H](C)C(C)C)CC[C@@H]12 | 21.5 µM (active) and 34.4 µM (active) | 43.3 µM (active) and 34.7 µM (active) | – | inactive | 48.5 µM (active) and 43.6 µM (active) | inactive | – | – | – | –
7 | Clc1cc(Cl)c(Cl)cc1Cl | – | inactive | inactive | inactive | inactive | inactive | inactive | inactive | inactive | 6.69% and 12.5%
8 | CCCCNC(N)=O | – | inactive | inactive | inactive | inactive | inactive | inactive | – | inactive | –
